This note sets out measurements from PubChem BioAssay (NCI).

Structures are written as SMILES. Values joined by “and” are separate entries in the source; they are usually repeats but may differ in a detail not shown here. Equal values may be shown once. The panel holds about 83,000 compounds, 20% with a hit somewhere; the sample as a whole holds those more often.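 The endpoint reported here, percent growth, reads 100 for growth as untreated, 0 for no net growth and -100 for all cells dead.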 Active and inactive are the calls of the source. Rule for the calls: active = growth percent below 10; inactive = the rest.

Some test systems named below: NCI-H23 lung; NCI-H226 lung; NCI-H322M lung; HOP-62 NSCLC; NCI-H460 lung; HOP-92 NSCLC; NCI-H522 lung; A549/ATCC NSCLC; 786-0 renal; COLO 205 colon; DU-145 prostate; K-562 leukemia; MALME-3M melanoma; MDA-MB-231 breast; RXF 393 renal; SF-268 CNS; SF-295 CNS; SF-539 CNS; UACC-257 melanoma; M14 melanoma.
Common to all, as to assay: NCI-60 one-dose screen, 48 h (100 = growth as untreated, 0 = no growth, -100 = all killed)
Conditions in all cases: 10 µM unless noted

With `O=[N+]([O-])c1ccc(N/N=C/C2CCCCCC2)c([N+](=O)[O-])c1`, the growth is 99.9% (inactive) in the experiment on NCI-H23 lung; 101% (inactive) in the experiment on NCI-H226 lung; 78.8% (inactive) in the experiment on NCI-H322M lung; 97% (inactive) with HOP-62 NSCLC; 94.6% (inactive) with NCI-H460 lung; 82.6% (inactive) in the experiment with HOP-92 NSCLC. Besides, the growth in the experiment with NCI-H522 lung was 78.5% (inactive); with A549/ATCC NSCLC it was 79.9% (inactive); with 786-0 renal it was 96.7% (inactive); with COLO 205 colon it was 94.6% (inactive); in the experiment with DU-145 prostate, 92% (inactive); in the experiment with K-562 leukemia it was 83.4% (inactive). The growth in the experiment on MALME-3M melanoma was 98% (inactive); in the experiment on MDA-MB-231 breast, 81.8% (inactive); in the experiment with RXF 393 renal, 98% (inactive); with SF-268 CNS it was 87.4% (inactive); with SF-295 CNS, 98.1% (inactive); in the experiment with SF-539 CNS, 99.8% (inactive). In addition, the results for the growth in the experiment with UACC-257 melanoma and in the experiment on M14 melanoma were 96.5% (inactive) and 85.1% (inactive), respectively.

Regarding `CN(C)c1ccc(C(=N)c2ccc(N(C)C)cc2)cc1`, the growth was 56.4% (inactive) and 41.9% (inactive) in the experiment on NCI-H23 lung; 74.5% (inactive) and 47.3% (inactive) in the experiment with NCI-H226 lung; 58.1% (inactive) and 60.9% (inactive) with NCI-H322M lung; 26.3% (inactive) and 37.2% (inactive) in the experiment with HOP-62 NSCLC; 9.11% (active) and 15.7% (inactive) in the experiment with NCI-H460 lung; 32.5% (inactive) and 27.5% (inactive) in the experiment on HOP-92 NSCLC. Further, the growth is -23.9% (active) and 17.8% (inactive) in the experiment with NCI-H522 lung; 32% (inactive) and 24.2% (inactive) with A549/ATCC NSCLC; 47.4% (inactive) and 40.2% (inactive) with 786-0 renal; 17.5% (inactive) and 13.2% (inactive) with COLO 205 colon; 42.3% (inactive) and 56.5% (inactive) in the experiment on DU-145 prostate; 12.8% (inactive) and 7.8% (active) with K-562 leukemia. Moreover, the growth with MALME-3M melanoma was 61.6% (inactive); in the experiment with MDA-MB-231 breast, 53.9% (inactive) and 35.9% (inactive); in the experiment on RXF 393 renal, 49.6% (inactive) and 39.6% (inactive); in the experiment with SF-268 CNS, 44.5% (inactive) and 53.6% (inactive); with SF-295 CNS, 26.7% (inactive) and 12.1% (inactive); in the experiment on SF-539 CNS, 41.1% (inactive) and 34.6% (inactive). For the same compound, the growth was 38.2% (inactive) and 51.7% (inactive) with UACC-257 melanoma; 2.95% (active) in the experiment on M14 melanoma.

Turning to `COC(=O)C(Cc1cn(C(C)=O)c2ccccc12)P(=O)(OC)OC` (stereo not given), the growth in the experiment with NCI-H23 lung was 98.5% (inactive); in the experiment with NCI-H226 lung, 91.5% (inactive); with NCI-H322M lung, 101% (inactive); in the experiment with HOP-62 NSCLC, 93.3% (inactive); in the experiment on NCI-H460 lung it was 98.1% (inactive); with HOP-92 NSCLC, 98.8% (inactive). Moreover, the growth with NCI-H522 lung is 103% (inactive); in the experiment on A549/ATCC NSCLC, 106% (inactive); with 786-0 renal, 105% (inactive); in the experiment on COLO 205 colon, 105% (inactive); with DU-145 prostate, 109% (inactive); in the experiment on K-562 leukemia, 102% (inactive). In addition, the growth is 96.1% (inactive) in the experiment with MALME-3M melanoma; 97.9% (inactive) in the experiment on MDA-MB-231 breast; 116% (inactive) with RXF 393 renal; 96.3% (inactive) in the experiment on SF-268 CNS; 97.1% (inactive) in the experiment with SF-295 CNS; 97.3% (inactive) with SF-539 CNS. Besides, the growth with UACC-257 melanoma was 110% (inactive); in the experiment on M14 melanoma it was 91.9% (inactive).

With `CSc1nc(N)c(N)c(N)n1`, the growth is 97.9% (inactive) with NCI-H23 lung; 91.9% (inactive) in the experiment with NCI-H226 lung; 106% (inactive) in the experiment on NCI-H322M lung; 92.6% (inactive) in the experiment with HOP-62 NSCLC; 104% (inactive) in the experiment on NCI-H460 lung; 86.6% (inactive) in the experiment on HOP-92 NSCLC. The growth was 70.1% (inactive) in the experiment on NCI-H522 lung; 95.1% (inactive) in the experiment with A549/ATCC NSCLC; 109% (inactive) in the experiment with 786-0 renal; 117% (inactive) in the experiment on COLO 205 colon; 106% (inactive) with DU-145 prostate; 101% (inactive) with K-562 leukemia. Further, the growth is 96.6% (inactive) in the experiment with MALME-3M melanoma; 97.6% (inactive) with MDA-MB-231 breast; 115% (inactive) in the experiment with RXF 393 renal; 107% (inactive) in the experiment on SF-268 CNS; 108% (inactive) in the experiment on SF-295 CNS; 103% (inactive) in the experiment with SF-539 CNS. Moreover, the growth is 96.9% (inactive) in the experiment on UACC-257 melanoma and 102% (inactive) with M14 melanoma.

Turning to `CCNC1=CC(=O)c2ncccc2C1=O`, the growth in the experiment with NCI-H23 lung is -49.7% (active); with NCI-H226 lung, 33.9% (inactive); with NCI-H322M lung, 13.9% (inactive); in the experiment on HOP-62 NSCLC, -42.5% (active); with NCI-H460 lung it was -78.3% (active); in the experiment on HOP-92 NSCLC it was 145% (inactive). In addition, the growth was -46.3% (active) in the experiment with NCI-H522 lung; -54.8% (active) with A549/ATCC NSCLC; 83.6% (inactive) in the experiment on 786-0 renal; -62.5% (active) in the experiment on COLO 205 colon; -92.9% (active) in the experiment on DU-145 prostate; 21.2% (inactive) with K-562 leukemia. For the same compound, the growth with MALME-3M melanoma is -84.6% (active); in the experiment with MDA-MB-231 breast, 51.2% (inactive); with RXF 393 renal it was 99% (inactive); in the experiment with SF-268 CNS, 58.3% (inactive); in the experiment on SF-295 CNS, -71.1% (active); in the experiment with SF-539 CNS it was -59.3% (active). In addition, the values for the growth in the experiment on UACC-257 melanoma and in the experiment with M14 melanoma were -13.5% (active) and -87.4% (active), respectively.

`Clc1ccc(/C=C/c2ccc3ccccc3n2)cc1`: the growth is 37.6% (inactive) and 89.5% (inactive) and 71.2% (inactive) in the experiment with NCI-H23 lung; 84.1% (inactive) and 81.1% (inactive) and 92.6% (inactive) in the experiment with NCI-H226 lung; 38.8% (inactive) and 90.3% (inactive) and 86.1% (inactive) with NCI-H322M lung; 45.2% (inactive) and 95.4% (inactive) and 93.5% (inactive) with HOP-62 NSCLC; 8.45% (active) and 86% (inactive) and 81.1% (inactive) with NCI-H460 lung; 42.9% (inactive) and 67% (inactive) and 85.3% (inactive) in the experiment with HOP-92 NSCLC. In addition, the growth in the experiment with NCI-H522 lung was -38.8% (active) and 79.1% (inactive) and 76.8% (inactive); with A549/ATCC NSCLC, 25.9% (inactive) and 92.3% (inactive) and 96.6% (inactive); in the experiment on 786-0 renal, 55.3% (inactive) and 97.8% (inactive) and 100% (inactive); with COLO 205 colon, -6.62% (active) and 112% (inactive) and 100% (inactive); in the experiment on DU-145 prostate, 1.65% (active) and 108% (inactive) and 103% (inactive); in the experiment on K-562 leukemia, 17.7% (inactive) and 91.2% (inactive) and 87.3% (inactive). For the same compound, the growth in the experiment on MALME-3M melanoma is 62.3% (inactive) and 89.8% (inactive) and 77.1% (inactive); in the experiment with MDA-MB-231 breast, 31% (inactive) and 80.1% (inactive) and 84% (inactive); in the experiment with RXF 393 renal, 8.75% (active) and 117% (inactive); with SF-268 CNS, 43.4% (inactive) and 97.7% (inactive) and 96.9% (inactive); in the experiment on SF-295 CNS, 17.9% (inactive) and 74% (inactive) and 84.7% (inactive); in the experiment on SF-539 CNS it was 1.74% (active) and 102% (inactive). Also, the growth is 44.2% (inactive) and 134% (inactive) and 104% (inactive) in the experiment on UACC-257 melanoma; 81% (inactive) and 75.3% (inactive) in the experiment on M14 melanoma.
